Laboratory results published in PubChem BioAssay (NCATS).
Inconclusive results are not listed. Entries that show only a call come without a potency. Activity calls are given as the source filed them. The call rests on the fitted dose curve; in most records, active means well fitted cell-killing curve with a large enough effect; inconclusive means small, poorly fitted or top-dose-only effect; inactive means flat fitted curve, though single readings scatter.

Test: qHTS of pediatric cancer cell lines to identify multiple opportunities for drug repurposing: Primary screen for BT-37 cells (AID 1347094)
Conditions: BT-37 viability, CellTiter-Glo luminescence, 48 h; series mostly up to 57.3 µM
Outline: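 Cells seeded at 500-1,000 cells/well in growth media, rested 5 hours at 37 degrees C, 5% CO2, then dosed; MIPE compounds at 11-point (from 0.78 nM) and NPC at 8-point (from 0.59 nM) final concentrations. Viability by CellTiter-Glo luminescence after 48 hours.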
Potency means the concentration at half of the fitted maximal effect.

Row | Compound | Potency
1 | Cc1ccc([N+](=O)[O-])[c]2c1[O][Hg]2 | 1550 nM (active)
2 | CCO[C@H]1O[C@@H]2OC3(C)CC[C@H]4[C@H](C)CC[C@@H]([C@H]1C)[C@@]24OO3 | inactive
3 | CC[C@]1(O)CC[C@H]2[C@@H]3CCC4=CCCC[C@@H]4[C@H]3CC[C@@]21C | inactive
4 | N#Cc1nn(-c2c(Cl)cc(C(F)(F)F)cc2Cl)c(N)c1S(=O)C(F)(F)F (stereo not given) | inactive
5 | CN(C)C(=S)SSC(=S)N(C)C | 872 nM (active)

Test: qHTS of pediatric cancer cell lines to identify multiple opportunities for drug repurposing: Primary screen for U-2 OS cells (AID 1347096); further: nearly all actives have a fitted effect of over 50% in size
Conditions: U-2 OS viability, CellTiter-Glo luminescence, 48 h; series mostly up to 46 µM
Outline: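 Cells (500-1,000/well) in growth media were settled 5 h at 37 degrees C, then given compounds for 48 h. Viability was read as CellTiter-Glo luminescence. Primary runs used MIPE at 11 points (0.78 nM-46 µM) and NPC at 8 points (0.59 nM-46 µM); follow-ups used 11 points.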

Row | Compound | Potency
6 | C[C@H](CN1CCOCC1)C(C(=O)N1CCCC1)(c1ccccc1)c1ccccc1 | inactive
7 | CCO[C@H]1O[C@@H]2OC3(C)CC[C@H]4[C@H](C)CC[C@@H]([C@H]1C)[C@@]24OO3 | inactive
8 | CC[C@]1(O)CC[C@H]2[C@@H]3CCC4=CCCC[C@@H]4[C@H]3CC[C@@]21C | inactive
9 | N#Cc1nn(-c2c(Cl)cc(C(F)(F)F)cc2Cl)c(N)c1S(=O)C(F)(F)F (stereo not given) | inactive
10 | CN(C)C(=S)SSC(=S)N(C)C | 266 nM (active)
